The sample as a whole holds a higher share of hits than the screen did.
Sm TGR block – S. mansoni TGR enzyme inhibition. purified TGR, DTNB reduction, TNB absorbance 405 nm. Potency, µM (highest dose often 114 µM), most hits filed as inhibitors. hit rate 3% among 360,000. AID 485364; also: nearly all actives have a fitted effect of over 60% in size
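TGR 20 nM + NADPH 100 uM (dispensed conc.), cpd preinc 15 min RT; start with NADPH (500 uM addition) then DTNB (15 mM addition). Kinetic TNB absorbance, 405 nm filter. Four-parameter Hill fit across titration.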
CHX counter – affects cycloheximide protein synthesis inhibition readout, counter-screen. cell reporter, cycloheximide protein synthesis inhibition counterscreen. max response, %. hit rate 12% among 300,000. AID 2314; in the data active = max response mostly above about 13%, no sharp cut-off; inactive = mostly below about 14%; also: read at 38.3 µM for the half of the compounds with a filed dose
Tb PYK inh – T. brucei pyruvate kinase inhibition. Potency, µM (top dose mostly 76.8 µM), hits mostly inhibitors. Q57TT1. TbPYK enzyme, Kinase-Glo Plus ATP luminescence, 45 min. hit rate 0.12% among 410,000; also: nearly all actives have a fitted effect of over 50% in size
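Luminescent Kinase-Glo Plus end-point after 45 min room-temperature reaction of T. brucei pyruvate kinase started with 130 uM ADP (final). Buffer TEA 50 mM pH 7.2 with KCl, MgCl2, BSA, Tween-20; titration-based qHTS with fitted concentration-effect curves.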
FBPA Giardia inh – Giardia lamblia aldolase inhibition | A8B2U2 | purified Giardia FBPA | Potency, µM (doses to about 59.6 µM), hits mostly inhibitors | hit rate 0.71% among 290,000; also: nearly all actives have a fitted effect of over 55% in size
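40 nM FBPA preincubated 10 min at RT with compound (up to 57.5 uM final), then substrate plus GAPDH/TPI/NAD/arsenate coupling and diaphorase/resazurin added. Fluorescence read after 20 min at RT, 525/598 nm.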
LmPK inhibitor – blocks Leishmania mexicana pyruvate kinase activity; purified LmPK, Kinase-Glo ATP luminescence, 1 h; Potency, µM (series often up to 57.5 µM), most hits filed as inhibitors; hit rate 0.37% among 290,000; AID 1721
Target sequence (Q27686 whole entry, looked up): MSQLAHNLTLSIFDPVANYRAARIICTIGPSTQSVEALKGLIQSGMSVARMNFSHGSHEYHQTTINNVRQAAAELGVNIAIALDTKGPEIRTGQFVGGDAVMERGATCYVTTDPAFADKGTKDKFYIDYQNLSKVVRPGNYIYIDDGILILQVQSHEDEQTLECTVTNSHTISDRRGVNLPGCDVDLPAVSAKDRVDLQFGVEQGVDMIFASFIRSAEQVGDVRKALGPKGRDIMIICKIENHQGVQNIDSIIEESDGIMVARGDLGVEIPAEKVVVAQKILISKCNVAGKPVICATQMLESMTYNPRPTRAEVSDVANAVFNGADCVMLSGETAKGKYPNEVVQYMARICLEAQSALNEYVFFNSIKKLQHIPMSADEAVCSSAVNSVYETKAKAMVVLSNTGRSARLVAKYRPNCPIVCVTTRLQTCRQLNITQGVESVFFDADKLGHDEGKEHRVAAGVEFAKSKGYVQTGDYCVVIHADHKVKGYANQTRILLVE
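In 50 mM imidazole pH 7.2 with 7 mM MgCl2, LmPK (0.1 nM) turned over PEP (0.5 mM) and ADP (0.1 mM) for 1 h at room temperature. Luciferase read-out of ATP.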
Shiga inhibitor – inhibitors of Shiga toxin in Vero cells | Vero cells, Shiga toxin protein synthesis inhibition reporter | inhibition, % at 38.7 µM | hit rate 9.2% among 290,000; in the data active = inhibition mostly above about 28%, no sharp cut-off; inactive = mostly below about 43%
Of the large screens only hits and unclear results are named; the others gave an inactive call. Unless noted, calls follow the shape of the dose curve; as a rule, active = well fitted curve in the direction sought with a large enough effect; inconclusive = small, poorly fitted or top-dose-only effect, or another doubt; inactive = no such curve, though single readings can be large; an effect the other way counts as inactive or inconclusive.

Cc1ccccc1C(=O)NC(=S)N(C)C1CCCCC1	CHX counter 26, FBPA Giardia inh inconclusive, Shiga inhibitor 31
Cc1cc(NC(=O)c2ccc(C)s2)n(-c2nc3ccccc3[nH]2)n1	FBPA Giardia inh inconclusive, Shiga inhibitor 33
CCn1c(-c2ccccn2)nc2cc(S(=O)(=O)N(C)C)ccc21	CHX counter 17
O=C1Nc2ccccc2/C1=C/c1ccccc1F	CHX counter 13
C1=C(CCNc2nnnn2-c2ccccc2)CCCC1	none
O=[N+]([O-])c1ccccc1OCCCN1CCc2ccccc2C1	CHX counter 9.9, FBPA Giardia inh inconclusive
O=C1C2=C(Nc3ccccc3SC2c2ccco2)c2ccccc21 (stereo unspecified)	CHX counter 33, Tb PYK inh inconclusive, FBPA Giardia inh inconclusive, Shiga inhibitor 78
COc1ccc(C(=O)CC(=O)c2ccc(OC)cc2)cc1	CHX counter 26
CCn1cnc2cc(NS(=O)(=O)c3ccc(C)cc3)ccc21	none
O=C(/C=N/NC(=O)c1ccc(Cl)cc1Cl)c1ccccc1	CHX counter 30, Shiga inhibitor 72
O=C(CC1Sc2ncnn2C1=O)Nc1ccccc1 (stereo unspecified)	Sm TGR block 0.5µM, CHX counter 17, FBPA Giardia inh inconclusive
N/C(=N\OC(=O)CCC1CCCC1)c1cccc([N+](=O)[O-])c1	CHX counter 18
O=C(CSc1nc2ccccc2[nH]1)Nc1ccc(N2CCOCC2)cc1	CHX counter 16, Shiga inhibitor 30 (no result: FBPA Giardia inh)
CCN1CCN(Cc2nc3cc(NC(=O)c4cccc([N+](=O)[O-])c4)ccc3n2CC)CC1	none (no result: CHX counter, FBPA Giardia inh, LmPK inhibitor, Shiga inhibitor)
CCN(C(=O)COC(=O)c1cccc(S(=O)(=O)N(C)C)c1)c1c(N)n(Cc2ccccc2)c(=O)[nH]c1=O	none (no result: Sm TGR block, CHX counter, FBPA Giardia inh, LmPK inhibitor, Shiga inhibitor)
CCCOc1ccc(CNC(=O)c2cc3oc4ccccc4c3n2C)cc1	none (no result: CHX counter, FBPA Giardia inh, LmPK inhibitor, Shiga inhibitor)
Cc1ccc(OCCCN2CCOCC2)c([N+](=O)[O-])c1	CHX counter 36, Shiga inhibitor 74
CCCn1ncc2c(Nc3ccc(C)c(C)c3)ncnc21	CHX counter 47, Shiga inhibitor 110
CCOCCc1nn2c(=O)cc(COC(=O)C3CCCCC3)nc2s1	none (no result: CHX counter, FBPA Giardia inh, LmPK inhibitor, Shiga inhibitor)
COc1ccc(/C(N)=N/OC(=O)CC2CCCCC2)cc1	CHX counter 47, Shiga inhibitor 159 (no result: FBPA Giardia inh)
CCc1nc2ccc(C(=O)Nc3cccc(OCC(=O)N(C)C)c3)cn2c1N(C)Cc1ccc(OC)cc1	none (no result: Sm TGR block, CHX counter, FBPA Giardia inh, LmPK inhibitor, Shiga inhibitor)
COc1ccc(-c2nnc(SCc3ccccc3)n2N)cc1	CHX counter 44, Shiga inhibitor 61
COc1ccc2cc(CCNC(=O)c3ccc4c(c3)OCO4)c(=O)[nH]c2c1	none
COc1ccccc1CCNC(=O)CCc1c(C)c2cc3c(C)coc3c(C)c2oc1=O	none (no result: CHX counter, FBPA Giardia inh, LmPK inhibitor, Shiga inhibitor)
C/C(=N\NC(=O)c1cc(C)nc2ccccc12)c1cccs1	none
COc1ccc(/C=N/NC(=O)c2ccoc2C)cc1OC	CHX counter 43, Shiga inhibitor 115
Cc1ccc(NC(=O)CC2SC(=O)N(c3ccccc3)C2=O)cc1 (stereo unspecified)	Sm TGR block inconclusive, CHX counter 27, FBPA Giardia inh inconclusive, Shiga inhibitor 51
COc1ccc(NC2CCCN(C(=O)CCC(=O)c3ccc(F)cc3)C2)cc1 (stereo unspecified)	CHX counter 47
COc1ccc(-c2nnc(SCc3ccccn3)n2C)cc1	CHX counter 26, Shiga inhibitor 45
O=c1cc(O)n(-c2ccccc2)c(=S)[nH]1	Sm TGR block 2µM, Tb PYK inh inconclusive
COC(=O)[C@@H]1C[C@H]1[C@@H](NS(=O)(=O)c1ccc2ccccc2c1)c1ccccc1	none (no result: Sm TGR block, CHX counter, Tb PYK inh, LmPK inhibitor, Shiga inhibitor)
Cc1cc(C(=O)NC2CCCC2)on1	none
CCOc1ccc(-c2ccc(SCC(=O)Nc3nnc(C)s3)nn2)cc1	none
N/C(=N\OC(=O)CCC1CCCCC1)c1ccc([N+](=O)[O-])cc1	none
COC(=O)c1cc2sc(C)cc2n1Cc1nc(-c2cccc(Br)c2)oc1C	none (no result: CHX counter, FBPA Giardia inh, LmPK inhibitor, Shiga inhibitor)
CC(=O)c1c(C)oc2ccc(N(C(C)=O)S(=O)(=O)c3ccc(Br)cc3)cc12	none (no result: Sm TGR block, CHX counter, FBPA Giardia inh, LmPK inhibitor, Shiga inhibitor)
COc1ccc2nc(/C=N/NC(=O)[C@H](C)NC(=O)OC(C)(C)C)ccc2c1	CHX counter 16, Shiga inhibitor active (no result: Tb PYK inh)
COc1ccc(/C=N/NC(=O)c2ccoc2C)cc1COc1ccc(Cl)cc1	CHX counter 33, Shiga inhibitor 91
O=c1c(O)c(-c2ccc(O[C@@H]3O[C@H](CO)[C@@H](O)[C@H](O)[C@H]3O)c(O)c2)oc2cc(O)cc(O)c12	none (no result: Sm TGR block, Tb PYK inh, LmPK inhibitor)
COc1ccc(/C=N/NC(=O)c2cc[n+]([O-])cc2)cc1O	none
OC1c2ccccc2-c2nc3ccccc3cc21 (stereo unspecified)	none (no result: Sm TGR block, CHX counter, Tb PYK inh, LmPK inhibitor, Shiga inhibitor)
Cc1cc(NC(=O)/C=C/c2cccc(Cl)c2)n(-c2nc3ccccc3[nH]2)n1	CHX counter 66, Shiga inhibitor active
CCn1c(=O)cc(OCC(=O)NCc2ccccc2OC)c2ccccc21	none (no result: CHX counter, FBPA Giardia inh, LmPK inhibitor, Shiga inhibitor)
CCN1CCN(c2ncnc3c2cnn3-c2cccc(C)c2)CC1	none (no result: CHX counter, FBPA Giardia inh, LmPK inhibitor, Shiga inhibitor)
N#C/C(=C\c1ccc2c(c1)OCCO2)C(=O)Nc1ccc(C(=O)O)cc1	Sm TGR block inconclusive, CHX counter 78, Shiga inhibitor 113
O=C(NC1CCCCC1)c1cc(-c2ccc(F)cc2)on1	CHX counter 12
O=C(COC(=O)C1CCN(S(=O)(=O)c2ccc(Cl)c(C(F)(F)F)c2)CC1)NCC1CCCO1 (stereo unspecified)	none (no result: Sm TGR block, CHX counter, FBPA Giardia inh, LmPK inhibitor, Shiga inhibitor)
C[C@H](c1ccccc1)N1C[C@@H](COCc2ccccc2)Oc2cc(N3CCC[C@H]3CO)ccc2S1(=O)=O	none (no result: Sm TGR block, CHX counter, FBPA Giardia inh, LmPK inhibitor, Shiga inhibitor)
CCc1ccccc1NC(=O)COC(=O)c1cccs1	none
O=C(Cc1ccccc1)Nc1ccc(N2CCOCC2)cc1	CHX counter 28, Shiga inhibitor 46 (no result: Sm TGR block)
CCCCN(CCCNC(=O)c1cc(Nc2ccc(OC)c(OC)c2)nc2ccccc12)c1ccccc1	none (no result: CHX counter, FBPA Giardia inh, LmPK inhibitor, Shiga inhibitor)
CCCN(CC#CCOc1ccc(OC)cc1)CCC	Sm TGR block 13µM, FBPA Giardia inh inconclusive
O=C(CSCc1ccccc1Cl)NCCSc1ccccn1	CHX counter 21
COC(=O)CCC(=O)c1ccn(S(=O)(=O)c2ccccc2)c1	none
CC(=O)c1cccc(NC(=O)c2sc(-n3nc(C)c(CCC(C)C)c3C)nc2C)c1	none (no result: CHX counter, FBPA Giardia inh, LmPK inhibitor, Shiga inhibitor)
N#Cc1cc(-c2ccccc2)cnc1Sc1ccccc1	CHX counter 27, Shiga inhibitor 55
CC1CCCN(c2ccc(C(=O)Nc3cccnc3)cc2[N+](=O)[O-])C1 (stereo unspecified)	Shiga inhibitor 48
CC1(C(=O)NCc2ccccc2)Cc2c(-c3ccc4c(c3)OCO4)ccnc2O1 (stereo unspecified)	none (no result: Sm TGR block, CHX counter, FBPA Giardia inh, LmPK inhibitor, Shiga inhibitor)
COc1ccc(CCNC(=O)c2ccc3c(c2)OCCO3)cc1	CHX counter 35, Shiga inhibitor 84
O=S(=O)(NCc1nc2cccnc2n1Cc1ccc(F)cc1)c1ccc2c(c1)CCCC2	none (no result: CHX counter, FBPA Giardia inh, LmPK inhibitor, Shiga inhibitor)
CCn1nc(C)c(/C=N\NC(=O)c2cccc(OC)c2)c1C	none
